# Screening results from PubChem.
# Shn3 3UTR inh: inhibitors of Schnurri-3 3'UTR reporter in osteoblasts; Clone20 osteoblast Shn3 3'UTR firefly luciferase, 24 h; inhibition, % at 12.5 µM; hit rate 0.52% among 360,000;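 active = mean inhibition of at least 75% with every replicate also reaching 75%; inconclusive = mean inhibition at least 75% but some replicate below; inactive = mean inhibition below 75%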
# Mdm2 MdmX PPI: inhibitors of human Mdm2/MdmX interaction; inhibition, % at 8 µM; SaOS-2 split-luciferase Mdm2/MdmX complementation, luminescence; O15151+Q00987; hit rate 3% among 330,000;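 active = inhibition of at least 50% at 8 µM in the primary screen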
# Target sequence (O15151 whole entry, looked up): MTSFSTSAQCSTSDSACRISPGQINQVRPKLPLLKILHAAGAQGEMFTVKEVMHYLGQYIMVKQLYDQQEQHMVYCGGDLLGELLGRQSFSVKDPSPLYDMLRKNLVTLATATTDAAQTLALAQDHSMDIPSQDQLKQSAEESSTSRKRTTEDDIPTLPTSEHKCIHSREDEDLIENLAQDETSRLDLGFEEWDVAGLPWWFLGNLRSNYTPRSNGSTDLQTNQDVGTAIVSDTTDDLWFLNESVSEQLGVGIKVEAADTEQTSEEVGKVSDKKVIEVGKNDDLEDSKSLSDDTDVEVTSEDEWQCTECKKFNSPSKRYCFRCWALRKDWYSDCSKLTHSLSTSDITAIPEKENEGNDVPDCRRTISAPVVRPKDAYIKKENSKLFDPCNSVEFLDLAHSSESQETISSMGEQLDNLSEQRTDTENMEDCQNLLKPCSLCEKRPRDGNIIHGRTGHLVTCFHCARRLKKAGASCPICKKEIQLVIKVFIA
# Target sequence (Q00987 whole entry, looked up): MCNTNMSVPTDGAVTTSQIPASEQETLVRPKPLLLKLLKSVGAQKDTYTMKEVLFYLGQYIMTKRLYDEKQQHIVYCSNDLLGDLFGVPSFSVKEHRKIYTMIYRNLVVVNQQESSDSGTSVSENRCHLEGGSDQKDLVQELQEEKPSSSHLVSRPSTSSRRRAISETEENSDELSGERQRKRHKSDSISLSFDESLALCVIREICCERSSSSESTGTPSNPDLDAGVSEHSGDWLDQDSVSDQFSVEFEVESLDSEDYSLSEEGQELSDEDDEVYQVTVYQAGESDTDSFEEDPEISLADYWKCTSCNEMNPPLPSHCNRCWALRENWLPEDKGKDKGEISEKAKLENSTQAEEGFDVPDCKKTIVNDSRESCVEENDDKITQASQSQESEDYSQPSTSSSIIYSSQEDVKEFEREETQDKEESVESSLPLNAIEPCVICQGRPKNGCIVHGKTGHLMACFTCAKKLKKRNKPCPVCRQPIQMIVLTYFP
# Beta cell apopt: blocks beta cell apoptosis; protection from apoptosis, % (concentration not given with the values); AID 435005; INS-1E cytokine-induced death, ATP luminescence, 48 h; percent of positive-control rescue, neutral wells zero; hit rate 0.8% among 300,000;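 active = Every replicate reaches about 75%, or at least half do and their mean reaches it too, limit read from the data; inconclusive = At least half of replicates reach the limit but their mean does not; inactive = Under half of replicates reach the limit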;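 also: higher means more ATP so stronger rescue from cytokine killing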
# PAX8 inh HTS: PAX8 transcriptional activity inhibition; RMG-I TPO-luciferase reporter, SteadyGlo, 24 h; inhibition, % at 12.6 µM; hit rate 1.2% among 360,000;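 active = mean replicate inhibition at least 60% with every replicate also reaching 60%; inconclusive = only one of the two criteria is met; inactive = mean below 60% and not all replicates reaching 60%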;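 also: luciferase light reporting Pax8 driven TPO promoter activity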
# Gli-Sufu block: antagonists of Gli-Sufu signaling | Sufu-KO-LIGHT fibroblasts, Gli luciferase reporter luminescence | inhibition, % at 5 µM | hit rate 0.74% among 340,000;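 active = inhibition above about 55%, limit read from the data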
# CSC inhib: cancer stem cell inhibition; cancer stem cell-like cells viability, luminescence; inhibition, % at 7.5 µM; hit rate 1.1% among 300,000; in the data active = inhibition above about 75%; inconclusive = no clear call, values can overlap the other calls; tested in HMLE shEcad cells
# Gli antag conf: Gli-SUFU antagonism confirmation, single concentration | shares compounds with Gli-Sufu block | Sufu-KO-LIGHT cells, Gli luciferase reporter, luminescence | hit rate 40% among 2,500 | AID 602428 | inhibition, % at 5 µM;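 active = mean inhibition at 5 µM reaching about 45%, limit read from the data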
# Gli cytotox: counter-screen for Gli-SUFU antagonists: cytotoxicity; hit rate 32% among 2,500; cytotoxicity, % at 5 µM; shares compounds with Gli-Sufu block; Sufu-KO-LIGHT cells cytotoxicity, ATP luminescence;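 active = mean cytotoxicity at 5 µM above about 25%, limit read from the data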;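 also: cells exposed to compound overnight for roughly 16 to 18 hours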
# Wnt3a cs: Wnt3a reporter inhibition counter-screen; shares compounds with Gli-Sufu block; Wnt-LIGHT cells, Wnt3a-driven luciferase reporter, luminescence; inhibition, % at 6.25 µM; hit rate 20% among 2,500;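 active = mean inhibition above about 25%, limit read from the data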
# Hits are given with their value; i = inactive; ? = inconclusive; nt = not tested or not shown. Only some compounds are listed: those with a hit (about 4% of all), similar ones and a draw of the others.
SMILES,Shn3 3UTR inh,Mdm2 MdmX PPI,Beta cell apopt,PAX8 inh HTS,Gli-Sufu block,CSC inhib,Gli antag conf,Gli cytotox,Wnt3a cs
Cc1nnsc1C(=O)NC1CCCc2c1cnn2-c1ccc(F)cc1F (stereo not drawn),i,i,i,i,65.2,i,56.4,i,i
COc1ccccc1S(=O)(=O)N[C@@H]1CC[C@H](CCNC(=O)C2CCCCC2)O[C@H]1CO,nt,nt,nt,i,nt,nt,nt,nt,nt
C[C@H]1CN([C@@H](C)CO)C(=O)Cc2cc(NC(=O)NC3CCCCC3)ccc2O[C@@H]1CN(C)C(=O)Nc1ccc2c(c1)OCO2,nt,nt,nt,i,nt,nt,nt,nt,nt
CN1c2ccc(-c3cccc(C#N)c3)cc2[C@@H]2[C@@H](CCN2C(=O)Cc2ccccn2)[C@@H]1CO,nt,nt,nt,i,nt,nt,nt,nt,nt
Cc1ccc(S(=O)(=O)Nc2ccc3c(c2)CC(=O)N([C@H](C)CO)C[C@H](C)[C@@H](CN(C)Cc2ccc(C(=O)O)cc2)O3)cc1,nt,nt,nt,i,nt,nt,nt,nt,nt
O=C(NC1CCCC1)C(c1ccccc1)N(Cc1cccnc1)C(=O)Cc1cccs1 (stereo not drawn),i,i,i,i,57.3,i,i,i,i
COc1ccc2[nH]c(C)c(CCNC(=S)Nc3cccc(C)c3C)c2c1,i,i,nt,i,i,i,nt,nt,nt
CC(=O)Nc1ccc(NC(=O)CSc2nc3ccccc3c(=O)n2CCCN2CCOCC2)cc1,i,i,i,i,i,i,nt,nt,nt
CCOC(=O)c1c(NC(=O)COC(=O)c2ccc(C)s2)sc2c1CC(C)(C)NC2(C)C,i,i,i,i,i,i,nt,nt,nt
COc1cccc2nc3c(C(=O)NCCN(C)C)cccc3cc12,i,nt,nt,i,70,nt,62,i,i
C[C@H]1CN([C@@H](C)CO)C(=O)c2cc(NC(=O)Nc3ccc(F)cc3)ccc2O[C@@H]1CN(C)S(=O)(=O)c1ccccc1,nt,nt,nt,i,nt,nt,nt,nt,nt
COc1ccc(-c2c[n+](CC(=O)c3ccccc3)c3n2CCCCC3)cc1,i,i,i,i,i,i,55,i,i
O=C(C[n+]1cc(-c2ccccc2)n2c1CCCCC2)c1ccc(Cl)cc1,i,i,i,i,58,i,49,i,i
COc1cccc(-c2ccc3ncnc(NCc4cccc(C)c4)c3c2)c1,i,i,i,i,i,i,nt,nt,nt
NC(=O)c1ccccc1OCC(=O)N1CCC(Cc2ccccc2)CC1,i,i,i,i,i,nt,45.8,i,27.1
COc1ccc(S(=O)(=O)Nc2ccc3c(c2)C(=O)N([C@H](C)CO)C[C@H](C)[C@H](CN(C)C(=O)c2ccncc2)OCCCC[C@H](C)O3)cc1,nt,nt,nt,i,nt,nt,nt,nt,nt
O=C(CSc1nnc(Cn2nnc3ccccc32)o1)N(Cc1ccc(F)cc1)c1ccccc1,i,i,109,nt,68,i,57,45,i
C[C@@H]1CN([C@@H](C)CO)C(=O)c2cc(NC(=O)Nc3ccc(C(F)(F)F)cc3)ccc2O[C@@H]1CN(C)S(=O)(=O)c1ccc(F)cc1,nt,nt,nt,i,nt,nt,nt,nt,nt
COC(=O)c1cc(S(=O)(=O)N2CCN(c3ccc(C(C)=O)cc3)CC2)c[nH]1,i,i,i,i,62,i,i,i,i
NNC(=O)c1ccc(N2CCc3ccccc32)c([N+](=O)[O-])c1,i,i,i,i,i,i,nt,nt,nt
CCCCC(=O)OCC(=O)C1(O)Cc2c(O)c3c(c(O)c2C(OC2CC(NC(=O)C(F)(F)F)C(O)C(C)O2)C1)C(=O)c1c(OC)cccc1C3=O (stereo not drawn),i,nt,nt,i,i,nt,nt,nt,nt
Cc1noc(C)c1NC(=O)Nc1cccc2c1O[C@H](CN(C)Cc1ccc(C(=O)Nc3ccccc3N)cc1)[C@@H](C)CN([C@@H](C)CO)C2=O,nt,nt,nt,i,nt,nt,nt,nt,nt
COc1ccc(-c2c[n+]3c(n2-c2c(C)n(C)n(-c4ccccc4)c2=O)CCCCC3)cc1,i,i,i,i,i,i,nt,nt,nt
Cc1noc(C)c1S(=O)(=O)Nc1ccc2c(c1)C(=O)N([C@@H](C)CO)C[C@H](C)[C@@H](CN(C)CC1CC1)O2,nt,nt,nt,i,nt,nt,nt,nt,nt
CC1=NN(c2ccccc2)C(=O)/C1=C\N1CC(C)OC(C)C1 (stereo not drawn),i,i,i,i,98,i,i,i,i
SMILES,Shn3 3UTR inh,Mdm2 MdmX PPI,Beta cell apopt,PAX8 inh HTS,Gli-Sufu block,CSC inhib,Gli antag conf,Gli cytotox,Wnt3a cs
COc1ccccc1CNC(=O)C[C@@H]1C[C@@H]2c3cc(NC(=O)Nc4ccccc4F)ccc3O[C@@H]2[C@@H](CO)O1,nt,nt,nt,i,nt,nt,nt,nt,nt
C[C@H](CO)N1C[C@H](C)[C@H](CN(C)Cc2ccc(C(F)(F)F)cc2)Oc2ccc(NS(=O)(=O)c3cccs3)cc2CC1=O,nt,nt,nt,i,nt,nt,nt,nt,nt
NS(=O)(=O)c1ccc(NC(=O)CSC2=NC(=O)C(c3ccccc3)C(=O)N2)cc1 (stereo not drawn),i,i,i,i,88,i,i,i,i
Cc1ccc(Cn2nnc3c(=O)[nH]c(C4CCN(S(=O)(=O)c5ccccc5F)CC4)nc32)cc1,i,i,i,i,i,i,i,i,i
CC1CCc2c(sc3nc(C4CC4)nc(N4CCN(C(=O)c5ccco5)CC4)c23)C1 (stereo not drawn),i,i,98,i,77,i,81,32,i
CCN1C/C(=C\c2cc(OC)c(OC)c(OC)c2)C2=NN(c3ccccc3)C(c3cc(OC)c(OC)c(OC)c3)C2C1 (stereo not drawn),i,nt,nt,i,i,nt,i,i,i
NNC(=O)c1n[nH]c(=O)c2ccccc12,i,i,i,i,i,i,nt,nt,nt
NC(=O)CC(NC(=O)c1ccccc1)c1ccc(N2CCC(Cc3ccccc3)CC2)c([N+](=O)[O-])c1 (stereo not drawn),91.4,i,i,i,63.0,i,54.4,27.1,i
COC(=O)c1ccc(NC(=O)CNC(=O)C2CCCCC2)cc1,i,i,i,nt,94,i,i,i,i
COc1ccccc1NC(=O)COc1ccc2c(c1)OCO2,i,i,i,i,59,i,i,i,i
COCC#Cc1ccc([C@@H]2[C@H](C#N)N(C(=O)Cc3ccccc3)[C@H]2CO)cc1,nt,nt,nt,i,nt,nt,nt,nt,nt
CN1c2ccc(-c3ccccc3)cc2[C@H]2[C@H](CCN2S(=O)(=O)c2ccccc2F)[C@@H]1CO,nt,nt,nt,i,nt,nt,nt,nt,nt
O=S(=O)(c1ccccc1F)N1CCN(c2nc(-c3cccnc3)nc3ccccc23)CC1,i,i,i,i,i,nt,nt,nt,nt
CCCN(C)C[C@@H]1OCCCC[C@H](C)Oc2ccc(NC(=O)Nc3ccc(C(F)(F)F)cc3)cc2C(=O)N([C@@H](C)CO)C[C@@H]1C,nt,nt,nt,i,nt,nt,nt,nt,nt
CC12CCCCN1CCCc1c2[nH]c2ccccc12 (stereo not drawn),i,i,i,nt,58,i,i,50,i
O=C(Nc1cc(F)ccc1F)N1CCCCN2[C@@H](CO)[C@@H](c3ccc(-c4ccncc4)cc3)[C@@H]2C1,nt,nt,nt,i,nt,nt,nt,nt,nt
CCOc1cc(/C=C2\CCCC(C(=O)C(F)(F)F)=C2O)ccc1O,i,i,i,i,59,i,i,i,i
Cc1ccc(S(=O)(=O)Nc2ccc3c(c2)C(=O)N([C@@H](C)CO)C[C@@H](C)[C@@H](CN(C)C(=O)Nc2ccc(C(F)(F)F)cc2)OCCCC[C@@H](C)O3)cc1,nt,nt,nt,i,nt,nt,nt,nt,nt
OC(CN1CCN(c2cccc(Cl)c2)CC1)c1ccc(F)cc1 (stereo not drawn),i,i,i,i,69,i,i,i,i
